PubChem BioAssay (NCI)
Compounds without any hit were thinned out: in the full panel of roughly 79,000, 15% have a hit. A number with no mark means an inactive call. The source made the active and inactive calls. No stated cut-off is given here; in the data, active means growth inhibition above about 70%; inactive means the rest.

Key:
[1] = NCI Yeast Anticancer Drug Screen. Data for the rad50 strain (AID 155);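 further: 0% = growth of vehicle-only cultures of the same strain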; conditions: S. cerevisiae rad50 strain growth inhibition, active compounds read high
In short: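 Yeast carrying a defined DNA repair defect were exposed to test compounds, and growth was compared with vehicle-treated controls to give percent inhibition.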

[2] = NCI Yeast Anticancer Drug Screen. Data for the mec2-1 strain (AID 157); conditions: S. cerevisiae mec2-1 strain, active compounds read high
In short: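 Each compound was tested on mec2-1 yeast, a strain altered in DNA damage repair or cell cycle control. Growth inhibition is reported relative to vehicle.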

[3] = NCI Yeast Anticancer Drug Screen. Data for the sgs1 mgt1 strain (AID 161);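 further: 0% = growth of cultures given vehicle only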; conditions: S. cerevisiae sgs1 mgt1 strain, active compounds read high
In short: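 Genetically altered yeast, compound exposure, growth inhibition relative to vehicle.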

[4] = NCI Yeast Anticancer Drug Screen. Data for the cln2 rad14 strain (AID 165);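 further: 0% = growth equal to vehicle treated cultures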; conditions: S. cerevisiae cln2 rad14 strain, active compounds read high
In short: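 Test compounds were added to cln2 rad14 yeast cultures; inhibition of growth was then determined by comparison with vehicle treatment.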

[5] = NCI Yeast Anticancer Drug Screen. Data for the bub3 strain (AID 167); conditions: S. cerevisiae bub3 mutant strain, active compounds read high
In short: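 Compounds were applied to a genetically altered yeast strain carrying a cell-cycle control defect. Growth inhibition was scored against vehicle-treated controls.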

[6] = NCI Yeast Anticancer Drug Screen. Data for the mlh1 rad18 strain (AID 175); conditions: S. cerevisiae mlh1 rad18 strain growth inhibition, active compounds read high
In short: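 Inhibition values reflect reduced growth of mutant yeast versus vehicle-treated controls following compound exposure; the mutations affect DNA damage repair.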

[7] = at 5.0 µM (retest, dose inferred, filed as 0.5)
[8] = at 50.0 µM (retest, dose inferred, filed as 5.0)

Structure (SMILES)	growth inhibition [1, 7]	growth inhibition [1, 8]	growth inhibition ([1]; at 50.0 µM)	growth inhibition [2, 7]	growth inhibition [2, 8]	growth inhibition ([2]; at 50.0 µM)	growth inhibition [3, 7]	growth inhibition [3, 8]	growth inhibition ([3]; at 50.0 µM)	growth inhibition [4, 7]	growth inhibition [4, 8]	growth inhibition ([4]; at 50.0 µM)	growth inhibition [5, 7]	growth inhibition [5, 8]	growth inhibition ([5]; at 50.0 µM)	growth inhibition [6, 7]	growth inhibition [6, 8]	growth inhibition ([6]; at 50.0 µM)
O=[N+]([O-])c1cc(F)c(Sc2cc(Br)c([N+](=O)[O-])cc2F)cc1Br	1%	-16%	8.85%	-1%	-8%	9.55%	-1%	-7%	3.05%	1%	-21%	43.5%	6%	-3%	28.9%	0%	-4%	19.9%
NC(=Nc1ccccc1)c1ccc2c(c1)c1c(n2Cc2ccccc2)CCCC1	-9%	99% (active)	99.3% (active)	-7%	97% (active)	99.2% (active)	-5%	99% (active)	99.6% (active)	-5%	94% (active)	94.9% (active)	-2%	92% (active)	98.2% (active)	-1%	99% (active)	99.7% (active)
CC(C)(Br)C(=O)/C=C/c1ccc(Cl)cc1	92% (active)	100% (active)	99.5% (active)	92% (active)	100% (active)	99.7% (active)	94% (active)	99% (active)	99.6% (active)	89% (active)	100% (active)	99.7% (active)	38%	99% (active)	99.3% (active)	97% (active)	100% (active)	99.4% (active)
Cc1cc([N+](=O)[O-])ccc1NC(=O)N(C)CCOC(=O)Nc1ccccc1	48%	90% (active)	84% (active)	43%	95% (active)	89.2% (active)	42%	96% (active)	89.5% (active)	32%	97% (active)	86.4% (active)	44%	97% (active)	89.3% (active)	64%	96% (active)	87.8% (active)
CCOC(=O)C1CSC(c2c(CO)cnc(C)c2O)N1 (configuration not stated)	-1%	5%	47.6%	-8%	-3%	0.75%	-3%	2%	9.55%	4%	7%	-4.1%	2%	14%	10.8%	2%	5%	18.1%
OC(Cc1ccc(Br)cc1)CN1CCC(c2ccccc2)CC1 (configuration not stated)	98% (active)	98% (active)	83.9% (active)	71% (active)	71% (active)	74.5% (active)	97% (active)	97% (active)	82.8% (active)	87% (active)	87% (active)	78.9% (active)	83% (active)	83% (active)	87.8% (active)	88% (active)	88% (active)	79% (active)
CSC(=Nc1ccc(Cl)cc1)N1CC=Cc2ccccc21	2%	-1%	-1.85%	-13%	12%	5.85%	-15%	23%	43.4%	9%	-4%	42.8%	49%	82% (active)	81.8% (active)	0%	-1%	12.3%
CC(=O)N(C1=C(Cl)C(=O)c2ccccc2C1=O)c1ccc([N+](=O)[O-])cc1	98% (active)	98% (active)	99.2% (active)	99% (active)	99% (active)	99.2% (active)	98% (active)	100% (active)	99.5% (active)	96% (active)	97% (active)	99.5% (active)	99% (active)	98% (active)	98.6% (active)	98% (active)	99% (active)	99% (active)
CC(CCC(=O)O)(Nc1ccc([N+](=O)[O-])cc1[N+](=O)[O-])C(=O)O (configuration not stated)	51%	99% (active)	99.2% (active)	41%	100% (active)	99.6% (active)	52%	99% (active)	99.1% (active)	18%	100% (active)	91.9% (active)	34%	100% (active)	98.8% (active)	57%	100% (active)	98.8% (active)
CSc1nc(C)c(C(=O)CCN2CCOCC2)s1	-7%	67%	99.5% (active)	11%	99% (active)	99.6% (active)	-4%	75% (active)	99.6% (active)	-6%	89% (active)	93% (active)	-12%	92% (active)	47.6%	-5%	88% (active)	99.2% (active)
COC1=C(OC)C(=O)C(SCc2ccco2)=CC1=O	37%	98% (active)	50.6%	29%	99% (active)	73.3% (active)	53%	99% (active)	77.3% (active)	51%	90% (active)	36.9%	56%	99% (active)	62.1%	28%	77% (active)	65%
CCc1c(-c2ccccc2)c(CN2CCCCC2)c2ccccn12	6%	3%	-1.4%	13%	13%	-4.85%	0%	37%	88.2% (active)	-6%	26%	-20%	-4%	26%	-5.5%	-12%	5%	21.9%
N#Cc1c(-c2ccc(Cl)cc2)c2c(n(C3OC(CO)C(O)C(O)C3O)c1=S)CCCC2 (configuration not stated)	-3%	88% (active)	9.95%	-2%	77% (active)	10.5%	-1%	96% (active)	-8.85%	3%	86% (active)	31.2%	3%	96% (active)	1%	-2%	96% (active)	14.9%
O=c1c2ccccc2ncn1Cc1ccccc1[N+](=O)[O-]	-2%	14%	-31.8%	-2%	7%	-9.1%	0%	23%	-7%	-11%	-17%	73.3% (active)	-1%	42%	26.2%	0%	18%	-6.15%
O=C1c2ccc(O)c(O)c2C(=O)c2c(O)ccc(O)c21	84% (active)	95% (active)	73.2% (active)	74% (active)	95% (active)	55.5%	92% (active)	95% (active)	67.6%	34%	93% (active)	56%	85% (active)	93% (active)	72% (active)	91% (active)	95% (active)	77.8% (active)
O=C1C=CC(=O)c2c(O)c(N3CCN(CCOCCO)CC3)c(Br)c(O)c21	15%	96% (active)	88.3% (active)	13%	98% (active)	88.6% (active)	18%	97% (active)	89.7% (active)	17%	96% (active)	86.4% (active)	25%	96% (active)	85.9% (active)	16%	98% (active)	86.5% (active)
Nc1ccc2nc(Nc3ccc(F)cc3)cnc2c1	-11%	63%	63.5%	-9%	27%	15.4%	-18%	36%	56%	17%	49%	28.9%	7%	73% (active)	60%	7%	77% (active)	65.2%
COc1ccc(CN2CCCN(Cc3ccc(OC)cc3OC)C2c2cccc([N+](=O)[O-])c2O)c(OC)c1	16%	61%	70.8% (active)	11%	29%	29.8%	8%	20%	77.5% (active)	5%	27%	54.1%	-5%	31%	7.65%	16%	70% (active)	51.4%
CCOC(=O)CCC(=O)Oc1ccc2c(c1OC(=O)CCC(=O)OCC)C(=O)c1ccccc1C2=O	25%	97% (active)	87.5% (active)	11%	97% (active)	78.8% (active)	50%	98% (active)	83% (active)	13%	97% (active)	66%	8%	96% (active)	60.5%	22%	97% (active)	95% (active)
